# Assay results taken from PubChem BioAssay (NCI).
# The panel holds about 83,000 compounds, 20% with a hit somewhere; the sample as a whole holds those more often.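 How to read the values: 0–100, growth inhibition (40 = 60% inhibited); 0, no net growth; -100 to 0, cell death (-40 = 40% of starting cells died; -100 = all dead).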 Calls of active or inactive are those of the source. The calls were made as follows: active = growth percent below 10; inactive = the rest.
# Tested on: HL-60(TB) leukemia
# Test: NCI-60 one-dose screen, 48 h (100 = growth as untreated, 0 = no growth, -100 = all killed)
# Conditions: 10 µM unless noted
row,SMILES,growth
1,C[C@@H]1CN(c2cnc(C(=O)Nc3cc(F)cc4cccnc34)cn2)C[C@H](C)N1,82.4% (inactive)
2,Nc1ccc(Cl)c2c(=O)c3ccccc3[nH]c12,63.7% (inactive)
3,O=C1Nc2c(C(=O)O)cccc2/C1=N/c1n[nH]c(=S)s1,79.7% (inactive)
4,COc1cccc(CCC(=O)c2cc3c(N)c(C(=O)Nc4cccc(Cl)c4C)sc3nc2C)c1,0.884% (active)
5,Clc1ccc2c(NCCCNc3nccc(Nc4ccc(Br)cc4)n3)ccnc2c1,-69.2% (active)
6,COC(=O)[C@H](C)NC(=O)c1ccc(NC(=O)c2[nH]c(C)c(Cl)c2Cl)c(OCCN)c1,95.2% (inactive)
7,CCCCOc1nc2c(C)cccc2cc1C1CNC(=O)c2ccccc2N1 (stereo not given),26.2% (inactive)
8,O=C(c1ccccc1)N(CCc1ccc(Cl)cc1)C(=S)N(C(=O)c1ccccc1)c1ccccc1,90.3% (inactive)
9,O=C1CSC(c2ccccc2Cl)N1c1nnc(-c2ccncc2)o1 (stereo not given),95.2% (inactive)
10,CSC1=Nc2c(c(C)c(-c3ccccc3)n2CCCN2CCCCC2)C2=NC(=O)C[C@H](C)N12,-33.2% (active)
11,COc1ccc(C2C3=C(COC3=O)N(CCO)c3cc4c(cc32)OCCO4)cc1OC (stereo not given),6.34% (active)
12,COc1ccc(C2CC(=O)c3c(nc4ccc(Cl)cc4c3N)C2)cc1 (stereo not given),99.1% (inactive)
13,Cc1nc(-c2ccccc2)cc2c(O)c(C(=O)N/N=C/Cc3ccccc3)[nH]c(=O)c12,76.8% (inactive)
14,CCCCCCOC(=O)CC1=C(C)/C(=C/c2[nH]c(-c3ccc[nH]3)cc2OC)N=C1C,-42.7% (active)
15,CCCCCCC/C=N/NC(=O)c1ccc(-n2cc(-c3ccccc3)nn2)cc1,95.2% (inactive)
16,N#Cc1c(NC(=O)NCc2ccccc2)sc2c1CCCC2,-4.95% (active)
17,COc1ccc(/C=C2\CN(C(=O)CCN3CCC(=NO)CC3)C/C(=C\c3ccc(OC)cc3)C2=O)cc1,-14.4% (active)
18,CSc1nc(NCc2ccccc2)c(C#N)c(-c2cccc([N+](=O)[O-])c2)n1,107% (inactive)
19,CCOC(=O)/C(C#N)=C(\C)CCc1ccccc1,239% (inactive)
20,CCC(C)NCC(=O)O (stereo not given),100% (inactive)

row,SMILES,growth
1,CCCCCCCC(=O)SCC/C=C/[C@@H]1CC(=O)NCc2cccc(n2)C2=N[C@@](C)(CS2)C(=O)N[C@@H](C(C)C)C(=O)N1,24.7% (inactive)
2,CCN(CC)Cc1cccc(C(=O)OC)c1,83.2% (inactive)
3,COc1ccc(/C=C2\COc3ccc(O)cc3C2=O)c(OC)c1,11.2% (inactive)
4,COc1ccc(C2=C(c3cccc(OC)c3)C(=O)c3ccc(C)nc3C2=O)cc1,41.1% (inactive)
5,CN(C)C/C=C/C(=O)Nc1cc2c(Nc3cccc(Cl)c3F)ncnc2cc1OCCOC(F)F,43.2% (inactive)
6,CCOC(=O)c1cc(N)nc2ccccc12,104% (inactive)
7,c1ccc(Oc2c3ccccc3nc3ccccc23)cc1,-16.4% (active)
8,CN1CCN(c2ccc(Nc3c4ccccc4nc4ccccc34)cc2)CC1,119% (inactive)
9,COc1ccc(C(=O)Nc2nc(-c3ccc(Cl)cc3)cs2)cc1,105% (inactive)
10,Cc1cc(NC(=O)CNc2nc(Oc3ccc(F)cc3)nc(-c3ccc(F)cc3)n2)ccc1Cl,96.4% (inactive)
11,CCCCCn1c(C)cc(/C=C\c2ccc3cc(C)ccc3[n+]2C)c1C,-6.41% (active)
12,Cc1ccc(Nc2nc(NCCO)c3ccccc3n2)cc1C,-10.3% (active)
13,Nc1cnc(C(=O)NNc2nc3cc(F)ccc3n3cccc23)cn1,12.1% (inactive)
14,CN(C)CCCN1c2ccccc2CCc2ccccc21,91.4% (inactive)
15,OC(CCC(O)(c1ccccc1)c1ccccc1)(c1ccccc1)c1ccccc1,-21.7% (active)
16,Cc1cc2nc(CC(=O)c3ccncc3)c(=O)[nH]c2cc1C,89.8% (inactive)
17,CCC12OC(COc3ccccc3)CN1CCN2c1ccccc1 (stereo not given),94.7% [100 µM] (inactive)
18,CCN(CC)c1ccc(/C=N/NC(=O)CSc2nc3ccccc3c(=O)n2Cc2ccc(S(N)(=O)=O)cc2)c(O)c1,-19.7% (active)
19,CCN(C(=O)CCl)C(C)(C)C(SSSC(c1ccc(Cl)cc1)C(C)(C)N(CC)C(=O)CCl)c1ccc(Cl)cc1 (stereo not given),42.1% (inactive)
20,O=C1CSC(c2ccccc2O)N1c1nnc(Cn2ccnc2)o1 (stereo not given),24.9% (inactive)
